The values below come from PubChem BioAssay (Tox21).

Unmarked numbers belong to inactive results. Records with an inconclusive call do not appear. The source made the active and inactive calls. Unless noted, calls come from the whole dose curve; as a rule, active = well fitted curve in the direction sought with a large enough effect in the repeat runs; inconclusive = weak or mixed curves; inactive = no such curve, though single readings can be large; an effect the other way counts as inactive or inconclusive.

A short description of test [1]: qHTS assay to identify small molecule antagonists of the sonic hedgehog signaling (Shh) pathway (AID 1259369; calls by dose curve; note: nearly all actives have a fitted effect of over 45% in size; note: potency is the fitted concentration of half-maximal effect). The procedure, abridged: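 NIH/3T3-derived Gli1-Luc reporter cells plated 4 h, dosed with compound, then stimulated with conditioned medium for 24 h at 37 C. Firefly luciferase luminescence read after 30 min with detection reagent at room temperature.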
For orientation: Quantitative high-throughput screening tests each substance at several concentrations.

Test [2] concerns the target Estrogen receptor beta (Homo sapiens) (UniProt Q92731). As to the kind of experiment: qHTS assay to identify small molecule agonists of the estrogen receptor beta (ER-beta) signaling pathway (AID 1259377; active = well fitted activation curve with a large enough effect in the signal ratio in the repeat runs, not every such curve was filed as active; the % refers to the signal ratio). The procedure, abridged:
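Read-out: beta-lactamase FRET fluorescence. Cell line: ER-beta-UAS-bla HEK293T in 2% charcoal-stripped FBS. Exposure: 16 hr at 37C. Substrate step: 2 h at room temperature.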

For test [3] the target is unchanged. As to the kind of experiment: qHTS assay to identify small molecule antagonists of the estrogen receptor beta (ER-beta) signaling pathway (AID 1259378; active = well fitted inhibition curve with a large enough effect in the signal ratio in the repeat runs, not every such curve was filed as active; the % refers to the signal ratio; note: potency is the fitted concentration of half-maximal effect). The method in brief:
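ER-beta-UAS-bla HEK293T cells in 2% charcoal-stripped FBS medium treated with compound plus 1nM final 17-beta-estradiol for 16 hr at 37C. Beta-lactamase reporter read by FRET substrate fluorescence after 2 hours at room temperature.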

The nature of test [4]: qHTS assay to identify small molecule agonists of the androgen receptor (AR) signaling pathway in the presence of an antagonist - cell viability counter screen (AID 1259379).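 Note: MDA-kb2 human breast cancer cells carrying an MMTV luciferase reporter; series mostly up to about 92 µM; nearly all actives have a fitted effect of over 25% in size.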 The method in brief:
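MDA-kb2 cells (MMTV-luciferase, AR/GR), 3,000/well, 5 h attachment, then 3.0 µM nilutamide (final) and compounds at 15 concentrations. Viability by CellTiter-Fluor fluorescence after 16 h at 37 °C, 0% CO2, in the reporter wells.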

A short description of test [5]: qHTS assay to identify small molecule agonists of the estrogen receptor beta (ER-beta) signaling pathway - cell viability counter screen (AID 1259380). Note: nearly all actives have a fitted effect of over 30% in size. The method in brief: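 ER-beta-UAS-bla HEK293T cells in medium with 2% charcoal-stripped FBS, pre-incubated 6 hr, then treated 16 hr at 37C. Cytotoxicity read in the same wells by CellTiter-Glo luminescence after 30 min at room temperature.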

Test [6] in a line: qHTS assay to identify small molecule antagonists of the estrogen receptor beta (ER-beta) signaling pathway - cell viability counter screen (AID 1259382). Note: series mostly up to about 92 µM; nearly all actives have a fitted effect of over 55% in size. The procedure, abridged:
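ER-beta-UAS-bla HEK293T cells in 2% charcoal-stripped FBS medium, treated with compound plus 1 nM 17-beta-estradiol for 16 h at 37C. Viability read by CellTiter-Glo luminescence after 30 min at room temperature in the same wells.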

The target in test [7] is Estrogen receptor (Homo sapiens) (UniProt P03372). As to the kind of experiment: qHTS assay to identify small molecule agonists of the estrogen receptor alpha (ER-alpha) signaling pathway in the presence of an antagonist (AID 1259383; calls by dose curve; note: top concentration of the series differs between compounds; nearly all actives have a fitted effect of over 15% in size). The procedure, abridged: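 VM7Luc4E2 cells express endogenous full-length ER-alpha with an ERE-luciferase reporter and were hormone-deprived for 5 days. Compounds at 15 concentrations were added with 10.0nM ICI-182,780 for 22hr at 37C. Luminescence was read with ONE-Glo.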

For test [8], the target named is Progesterone receptor (Homo sapiens) (UniProt P06401). Put plainly: qHTS assay to identify small molecule agonists of the progesterone receptor (PR) signaling pathway (AID 1346784; calls by dose curve; note: nearly all actives have a fitted effect of over 30% in size). The method in brief:
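Compounds were tested for PR agonism in HEK 293T cells bearing a beta-lactamase gene under UAS control. Treatment lasted 16 hr at 37C; signal came from fluorescence of a FRET substrate.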

The target is the same in test [9]. As to the kind of experiment: qHTS assay to identify small molecule antagonists of the progesterone receptor (PR) signaling pathway (AID 1346795; active = well fitted inhibition curve with a large enough effect in the signal ratio in the repeat runs, not every such curve was filed as active; the % refers to the signal ratio; note: potency is the fitted concentration of half-maximal effect). The procedure, abridged:
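In HEK293T cells bearing the PR-UAS-bla reporter, compound effects on promegestone-driven (1 nM) beta-lactamase expression are assessed after 16 hr using a fluorescent FRET substrate incubated 2 hr at room temperature.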

The nature of test [10]: qHTS assay to identify small molecule antagonists of the progesterone receptor (PR) signaling pathway - cell viability counter screen (AID 1346798). Note: series mostly up to about 92 µM; nearly all actives have a fitted effect of over 50% in size. The procedure, abridged:
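Following a 4 hr attachment, PR-UAS-bla HEK293T cells in charcoal-stripped FBS medium were exposed to compounds with R5020 for 16 hr; CellTiter-Glo was added and luminescence read after 30 min at room temperature.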

A short description of test [11]: qHTS assay to identify small molecule agonists of the progesterone receptor (PR) signaling pathway - cell viability counter screen (AID 1346799; calls by dose curve; note: nearly all actives have a fitted effect of over 45% in size). The method in brief: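 Here, 3,000 PR-UAS-bla HEK293T cells per well were treated with compounds for 16 hr after a 6 hr preincubation at 37C and 5% CO2; cell viability is the CellTiter-Glo luminescence signal.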
Test [12] is described as follows: qHTS assay to identify small molecule antagonists of the TGF-beta/Smad signaling pathway - cell viability counter screen (AID 1346824). Note: nearly all actives have a fitted effect of over 50% in size. The method in brief:
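SBE-bla HEK 293T cells, incubated overnight, then compound plus 0.25 ng/mL TGF-beta1 (stock added) for 5 hr at 37 C. Viability was read in the same wells by CellTiter-Glo luminescence after 30 min at room temperature.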

A short description of test [13]: qHTS assay to identify small molecule agonists of the TGF-beta/Smad signaling pathway - cell viability counter screen (AID 1346829). Note: top concentration of the series differs between compounds; nearly all actives have a fitted effect of over 45% in size. The method in brief:
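Luminescence from CellTiter-Glo, read after a 30 min room-temperature incubation, gives cell viability of SBE-bla HEK 293T cells treated 5 hr with compounds at 37 C.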

The nature of test [14]: qHTS assay to identify small molecule agonists of the TGF-beta/Smad signaling pathway (AID 1346859; active = well fitted activation curve with a large enough effect in the signal ratio in the repeat runs, not every such curve was filed as active; the % refers to the signal ratio; note: series mostly up to about 77 µM). The procedure, abridged: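 Each well held 4,000 SBE-bla HEK 293T cells incubated overnight before compound addition; 5 hr later the cleavable FRET substrate went on for 2 hr at room temperature, and fluorescence was read at two emissions.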
Test [15] concerns the target Androgen receptor (Homo sapiens) (UniProt P10275). Put plainly: qHTS assay to identify small molecule agonists of the androgen receptor (AR) signaling pathway in the presence of an antagonist (AID 1259381; calls by dose curve; note: nearly all actives have a fitted effect of over 15% in size). The procedure, abridged: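 MDA-kb2 cells carrying MMTV-luciferase (AR/GR responsive), 3,000 cells/well, co-treated with 3.0 uM nilutamide final. Compounds at 15 concentrations, 16 hr at 37C without CO2. Luciferase luminescence read after 30 min with ONE-Glo.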

Test [16] in a line: qHTS assay to identify small molecule agonists of the estrogen receptor alpha (ER-alpha) signaling pathway in the presence of an antagonist - cell viability counter screen (AID 1259386).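 Note: series mostly up to about 92 µM; cells exposed to compounds for 22 h at 37 °C before the viability read; nearly all actives have a fitted effect of over 30% in size.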 The method in brief: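 Cell viability in VM7Luc4E2 cells (endogenous full-length ER-alpha) measured by CellTiter-Fluor fluorescence in the same wells as the luciferase screen. Cells pre-cultured 5 days in charcoal-stripped serum, then treated 22 h with compounds at 15 concentrations plus 10.0nM ICI-182,780.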

Test [17] concerns the target Thyrotropin-releasing hormone receptor (Homo sapiens) (UniProt P34981). Put plainly: qHTS assay to identify small molecule antagonists of the thyrotropin-releasing hormone receptor (TRHR) signaling pathway (AID 1346877; active = well fitted inhibition curve with a large enough effect in the repeat runs, not every such curve was filed as active; note: series mostly up to about 51 µM). The method in brief:
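TRHR-expressing HEK293 cells loaded with calcium dye for 2 h at 37 C; compounds pre-incubated 5 min at room temperature before TRH challenge at 1 nM final. Intracellular calcium fluorescence read kinetically for 3 min; 15 concentrations in triplicate.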

Test [18] has the same target. Put plainly: qHTS assay to identify small molecule agonists of the thyrotropin-releasing hormone receptor (TRHR) signaling pathway (AID 1346891; calls by dose curve; note: series mostly up to about 58 µM). The procedure, abridged: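 Screening of agonists relied on calcium signalling in HEK293 cells expressing human TRHR: dye loading 2 h at 37 °C preceded compound addition and a 3-min fluorescence time course.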
Test [19] in a line: qHTS assay to identify small molecule agonists or antagonists of the thyroid stimulating hormone receptor (TSHR) signaling pathway - wild type cell line counter screen (AID 1259384; calls by dose curve). The method in brief: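 Wild-type Hek293 cells, 800/well, 18 h at 37C, then compound with Ro20-1724 for 30 min RT. cAMP by HTRF (cAMP-d2/anti-cAMP cryptate), 1 h RT, fluorescence read. 15 concentrations, triplicates.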

Test [20] deals with Thyrotropin receptor (Homo sapiens) (UniProt P16473). As to the kind of experiment: qHTS assay to identify small molecule antagonists of the thyroid stimulating hormone receptor (TSHR) signaling pathway (AID 1259385; calls by dose curve; note: nearly all actives have a fitted effect of over 20% in size; note: potency is the fitted concentration of half-maximal effect). The procedure, abridged:
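TSHR-HEK293 cells (800/well) plated 18 h, then compounds with Ro20-1724 and TSH at 1.5 ng/mL final, 30 min at room temperature. cAMP quantified by HTRF (cAMP-d2/anti-cAMP-cryptate, 1 h); 15 concentrations in triplicate.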

Estrogen receptor beta (Homo sapiens), sequence (Q92731 whole entry, looked up): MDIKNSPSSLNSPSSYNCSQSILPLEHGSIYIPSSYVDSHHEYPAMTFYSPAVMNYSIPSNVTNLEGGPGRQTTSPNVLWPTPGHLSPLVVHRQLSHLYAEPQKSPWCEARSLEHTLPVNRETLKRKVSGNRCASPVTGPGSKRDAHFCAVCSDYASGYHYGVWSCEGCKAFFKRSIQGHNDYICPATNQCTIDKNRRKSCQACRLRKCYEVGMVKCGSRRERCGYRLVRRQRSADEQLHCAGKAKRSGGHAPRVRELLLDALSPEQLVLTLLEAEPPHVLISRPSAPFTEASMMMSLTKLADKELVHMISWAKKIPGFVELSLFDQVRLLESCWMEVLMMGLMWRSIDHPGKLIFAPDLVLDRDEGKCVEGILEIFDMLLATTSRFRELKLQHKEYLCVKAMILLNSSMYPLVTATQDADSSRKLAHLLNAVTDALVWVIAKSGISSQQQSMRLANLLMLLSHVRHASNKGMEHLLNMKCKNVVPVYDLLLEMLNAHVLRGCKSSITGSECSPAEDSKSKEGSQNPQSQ
Thyrotropin receptor (Homo sapiens), sequence (P16473 whole entry, looked up): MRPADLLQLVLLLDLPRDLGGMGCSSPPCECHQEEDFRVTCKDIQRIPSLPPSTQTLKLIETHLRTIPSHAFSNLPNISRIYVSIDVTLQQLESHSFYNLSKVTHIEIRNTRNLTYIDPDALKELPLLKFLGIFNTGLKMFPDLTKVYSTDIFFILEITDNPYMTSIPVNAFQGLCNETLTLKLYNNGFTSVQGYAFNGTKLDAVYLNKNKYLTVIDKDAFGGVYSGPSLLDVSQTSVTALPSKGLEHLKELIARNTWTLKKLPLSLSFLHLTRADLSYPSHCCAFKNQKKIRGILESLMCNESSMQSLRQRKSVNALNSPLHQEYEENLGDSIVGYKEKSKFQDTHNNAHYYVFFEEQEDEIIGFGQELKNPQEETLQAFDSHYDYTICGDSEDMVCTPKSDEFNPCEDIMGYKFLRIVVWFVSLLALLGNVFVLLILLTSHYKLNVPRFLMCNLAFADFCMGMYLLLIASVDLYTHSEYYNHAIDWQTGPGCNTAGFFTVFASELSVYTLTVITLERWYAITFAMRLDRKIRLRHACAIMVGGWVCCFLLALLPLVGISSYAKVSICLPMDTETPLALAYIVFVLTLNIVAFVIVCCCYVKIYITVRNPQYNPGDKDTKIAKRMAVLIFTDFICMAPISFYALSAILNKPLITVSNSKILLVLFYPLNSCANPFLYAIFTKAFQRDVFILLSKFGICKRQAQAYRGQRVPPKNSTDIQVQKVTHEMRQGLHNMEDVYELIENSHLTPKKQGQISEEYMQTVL
Estrogen receptor (Homo sapiens), sequence (P03372 whole entry, looked up): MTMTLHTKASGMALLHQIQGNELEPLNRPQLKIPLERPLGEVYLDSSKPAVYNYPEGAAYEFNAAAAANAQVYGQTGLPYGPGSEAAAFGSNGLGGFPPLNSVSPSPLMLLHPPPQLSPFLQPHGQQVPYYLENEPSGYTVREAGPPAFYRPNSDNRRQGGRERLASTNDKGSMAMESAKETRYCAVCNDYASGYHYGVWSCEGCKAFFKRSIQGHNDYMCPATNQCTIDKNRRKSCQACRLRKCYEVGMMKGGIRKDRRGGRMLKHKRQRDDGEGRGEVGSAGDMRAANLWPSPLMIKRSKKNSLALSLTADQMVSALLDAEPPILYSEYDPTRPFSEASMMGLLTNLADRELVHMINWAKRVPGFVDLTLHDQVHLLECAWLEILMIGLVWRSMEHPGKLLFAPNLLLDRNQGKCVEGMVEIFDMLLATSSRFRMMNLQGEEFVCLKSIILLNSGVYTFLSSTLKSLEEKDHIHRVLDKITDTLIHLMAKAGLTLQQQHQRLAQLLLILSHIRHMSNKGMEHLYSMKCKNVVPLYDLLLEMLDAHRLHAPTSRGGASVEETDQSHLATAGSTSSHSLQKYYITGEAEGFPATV
Progesterone receptor (Homo sapiens), sequence (P06401 whole entry, looked up): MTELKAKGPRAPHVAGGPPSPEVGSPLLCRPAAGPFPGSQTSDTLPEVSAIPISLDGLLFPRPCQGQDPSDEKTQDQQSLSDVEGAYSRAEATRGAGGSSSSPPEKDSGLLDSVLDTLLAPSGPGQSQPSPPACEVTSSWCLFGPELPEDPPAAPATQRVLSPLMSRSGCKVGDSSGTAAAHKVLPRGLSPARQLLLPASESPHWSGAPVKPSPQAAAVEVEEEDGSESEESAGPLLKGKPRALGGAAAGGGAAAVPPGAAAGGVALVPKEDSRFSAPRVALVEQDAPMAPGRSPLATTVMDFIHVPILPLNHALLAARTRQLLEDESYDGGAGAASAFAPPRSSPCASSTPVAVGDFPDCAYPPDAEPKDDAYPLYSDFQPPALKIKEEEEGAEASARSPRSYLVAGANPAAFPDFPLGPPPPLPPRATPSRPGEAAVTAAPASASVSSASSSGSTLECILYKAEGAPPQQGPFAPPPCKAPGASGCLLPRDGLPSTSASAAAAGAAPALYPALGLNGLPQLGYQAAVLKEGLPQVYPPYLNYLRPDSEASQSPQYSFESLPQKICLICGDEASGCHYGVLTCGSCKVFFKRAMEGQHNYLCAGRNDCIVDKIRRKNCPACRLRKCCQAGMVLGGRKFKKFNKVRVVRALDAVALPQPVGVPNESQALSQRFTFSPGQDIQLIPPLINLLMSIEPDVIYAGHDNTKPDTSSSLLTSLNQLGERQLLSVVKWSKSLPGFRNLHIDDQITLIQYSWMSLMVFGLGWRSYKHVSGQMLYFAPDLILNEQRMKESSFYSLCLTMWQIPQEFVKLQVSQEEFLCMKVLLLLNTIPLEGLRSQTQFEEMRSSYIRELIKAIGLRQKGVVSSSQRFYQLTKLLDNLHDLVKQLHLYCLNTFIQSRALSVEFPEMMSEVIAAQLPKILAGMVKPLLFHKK
Thyrotropin-releasing hormone receptor (Homo sapiens), sequence (P34981 whole entry, looked up): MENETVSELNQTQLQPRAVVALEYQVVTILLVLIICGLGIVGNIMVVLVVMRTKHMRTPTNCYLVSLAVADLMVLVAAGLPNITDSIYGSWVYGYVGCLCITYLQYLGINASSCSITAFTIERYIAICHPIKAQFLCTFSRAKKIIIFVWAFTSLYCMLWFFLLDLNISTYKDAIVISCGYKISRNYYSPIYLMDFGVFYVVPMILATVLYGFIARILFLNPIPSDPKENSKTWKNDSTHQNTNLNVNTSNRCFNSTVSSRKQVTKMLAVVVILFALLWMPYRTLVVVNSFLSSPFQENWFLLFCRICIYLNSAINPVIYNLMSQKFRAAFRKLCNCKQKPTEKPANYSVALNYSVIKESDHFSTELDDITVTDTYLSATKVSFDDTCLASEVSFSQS
Androgen receptor (Homo sapiens), sequence (P10275 whole entry, looked up): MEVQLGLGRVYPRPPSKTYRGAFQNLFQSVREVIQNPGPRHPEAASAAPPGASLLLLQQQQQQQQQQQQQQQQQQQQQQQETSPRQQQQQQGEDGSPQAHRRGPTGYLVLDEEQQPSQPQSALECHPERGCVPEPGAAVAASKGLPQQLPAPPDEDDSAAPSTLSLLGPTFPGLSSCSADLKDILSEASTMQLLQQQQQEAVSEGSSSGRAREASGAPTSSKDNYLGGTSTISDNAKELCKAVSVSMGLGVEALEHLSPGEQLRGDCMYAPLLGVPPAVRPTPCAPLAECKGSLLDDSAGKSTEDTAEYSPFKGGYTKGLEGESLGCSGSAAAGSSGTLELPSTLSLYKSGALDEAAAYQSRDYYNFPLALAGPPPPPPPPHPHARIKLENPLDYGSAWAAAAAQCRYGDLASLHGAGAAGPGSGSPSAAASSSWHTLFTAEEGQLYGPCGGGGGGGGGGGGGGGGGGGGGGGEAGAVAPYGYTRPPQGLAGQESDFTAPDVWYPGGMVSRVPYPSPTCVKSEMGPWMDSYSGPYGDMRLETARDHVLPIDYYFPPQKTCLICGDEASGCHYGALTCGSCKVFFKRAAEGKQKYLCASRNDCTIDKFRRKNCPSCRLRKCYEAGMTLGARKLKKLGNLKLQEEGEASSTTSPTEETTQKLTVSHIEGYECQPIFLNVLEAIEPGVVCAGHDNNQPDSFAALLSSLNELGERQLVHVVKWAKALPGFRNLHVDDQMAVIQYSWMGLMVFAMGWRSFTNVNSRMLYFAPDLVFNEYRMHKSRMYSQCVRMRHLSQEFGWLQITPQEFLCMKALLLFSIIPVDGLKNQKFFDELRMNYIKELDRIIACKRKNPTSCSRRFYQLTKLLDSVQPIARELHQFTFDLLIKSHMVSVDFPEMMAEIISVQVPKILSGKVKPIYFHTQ

With `CCCCC1=NC2(CCCC2)C(=O)N1Cc1ccc(-c2ccccc2-c2nn[nH]n2)cc1`, the Potency result in test [1], in [2], in [3], in test [4], in test [5] and in [6] was “inactive” in each case. The Potency result in test [7], in test [8], in [9], in test [10], in [11] and in [12] was “inactive” each time. Also, in test [14], the Potency result was “inactive”. Besides, in test [13], the result was inactive.

Consider `CCO[C@H](Cc1ccc(OCCc2ccc(OS(C)(=O)=O)cc2)cc1)C(=O)O`, for which the Potency entry in test [1], in test [2], in test [3], in [4], in test [5] and in test [15] was “inactive” throughout. Also, the Potency result in test [6], in test [7], in test [16], in test [8], in [9] and in test [11] was “inactive” throughout. For the same compound, the Potency entry in test [12] and in test [14] was “inactive” throughout. Further, the call in [13] was inactive.

Turning to `C=C1[C@H]2CC[C@@H]3[C@H]2C(C)(C)CCC[C@]13C`, the Potency entry in test [1], in [2], in test [3], in [4], in test [5] and in [6] was “inactive” throughout. Further, the Potency entry in [7], in test [16], in test [8], in [9], in test [12] and in test [14] was “inactive” throughout. Moreover, the Potency result in [18] is “inactive”. Further, the compound was called inactive in [13] and in test [17].

As for `CCc1c(C(=O)NN2CCCCC2)nn(-c2ccc(Cl)cc2Cl)c1-c1ccc(Br)cc1`, the Potency result in [1], in [2], in test [4], in [7], in [19] and in test [20] was “inactive” in each case. The Potency result in test [16], in test [8], in test [10], in [12] and in test [18] was “inactive” in each case. Besides, the Potency in [3] is 4.33 µM (active); in test [9], 3.44 µM (active). In addition, the compound was classed as inactive in test [13] and in test [17].

As for `Cc1cc(C(=O)O)ccc1[N+](=O)[O-]`, the Potency entry in [1], in test [2], in test [3], in [4], in [5] and in test [6] was “inactive” each time. For the same compound, the Potency result in [7], in [20], in [16], in test [8], in [10] and in test [12] was “inactive” in each case. In test [18], the Potency result is “inactive”. Moreover, the call in test [13] and in test [17] was inactive.

For `COc1ccc(C(=O)N2CCN(CC(=O)N3CCOCC3)CC2)cc1`, the Potency result in [1], in test [2], in test [3], in test [4], in test [5] and in test [6] was “inactive” each time. Also, the Potency result in test [7], in test [19], in test [20], in test [16], in test [9] and in test [11] was “inactive” throughout. In addition, the Potency result in test [12], in test [14] and in [18] was “inactive” each time. The outcome in test [13] and in [17] was inactive.

On to `CCN(CC)CCOC(=O)C(c1ccccc1)C1CCCCC1` (stereo not given), for which the results for the Potency in [1] and in test [20] were 15 µM (active) and 26.6 µM (active), respectively. Besides, the Potency entry in [2], in test [3], in test [4], in test [5], in [6] and in test [7] was “inactive” each time. The Potency result in [19], in [9], in test [10], in test [12] and in test [14] was “inactive” in each case. Moreover, the call in test [13] was inactive.
